Reference: PubChem BioAssay AID1159580 (chemical genetic matrix, 2015)
In all, about 5,500 compounds went through this assay and about 2,000 (36%) were called active. Roughly 18% stayed inconclusive and do not appear here. Rule as the data show it: active = normalized growth mostly below about 0.91 (no sharp cut-off); inconclusive = no clear call, values can overlap the other calls; inactive = mostly above about 0.92. The list shows a part of the results.

Assay: chemical genetic growth profiling, strain panel (AID 1159580);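 also: tested at 20 µM; growth read once vehicle control cultures reached saturation at 30 °C; 1 = growth at the plate median or of vehicle wells; lower values mean less growth of the strain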
Details: growth OD

Measured: normalized growth

COP(=S)(OC)Oc1ccc(SC)c(C)c1
active: S. cerevisiae deletion strains, locus YLR320W, strain mms22, active compounds read low 0.857 | S. cerevisiae deletion strains, locus YNL071W, strain lat1, active compounds read low 0.879
inactive: S. cerevisiae deletion strains, locus YJR075W, strain HOC1, active compounds read low 1.01 | S. cerevisiae deletion strains, locus YKL009W, strain mrt4, active compounds read low 0.942 | S. cerevisiae deletion strains, locus YKL068W, active compounds read low 0.996 | S. cerevisiae deletion strains, locus YKL085W, strain MDH1 (second series), active compounds read low 0.999 | S. cerevisiae deletion strains, locus YKL085W, strain MDH1, active compounds read low 0.999 | S. cerevisiae deletion strains, locus YKL160W, strain elf1, active compounds read low 0.999 | S. cerevisiae deletion strains, locus YKL190W, strain CNB1, active compounds read low 1 | S. cerevisiae deletion strains, locus YKR001C, strain vps1, active compounds read low 0.986 | S. cerevisiae deletion strains, locus YKR026C, strain gcn3, active compounds read low 1.01 | S. cerevisiae deletion strains, locus YKR091W, strain srl3, active compounds read low 0.995 | S. cerevisiae deletion strains, locus YLL001W, strain dnm1, active compounds read low 0.986 | S. cerevisiae deletion strains, locus YLL026W, active compounds read low 0.972 | S. cerevisiae deletion strains, locus YLL041C, strain sdh2, active compounds read low 1 | S. cerevisiae deletion strains, locus YLR027C, strain aat2, active compounds read low 0.988 | S. cerevisiae deletion strains, locus YLR039C, strain RIC1, active compounds read low 1.02 | S. cerevisiae deletion strains, locus YLR058C, strain SHM2, active compounds read low 1.01 | S. cerevisiae deletion strains, locus YLR102C, strain apc9, active compounds read low 0.985 | S. cerevisiae deletion strains, locus YLR221C, strain rsa3, active compounds read low 0.92 | S. cerevisiae deletion strains, locus YLR258W, strain gsy2, active compounds read low 0.979 | S. cerevisiae deletion strains, locus YLR262C, strain YPT6 (second series), active compounds read low 0.949 | S. cerevisiae deletion strains, locus YLR262C, strain YPT6, active compounds read low 1.01 | S. cerevisiae deletion strains, locus YLR268W, strain sec22, active compounds read low 0.996 | S. cerevisiae deletion strains, locus YLR330W, strain CHS5, active compounds read low 1.01 | S. cerevisiae deletion strains, locus YLR342W, strain FKS1 (second series), active compounds read low 0.985 | S. cerevisiae deletion strains, locus YLR342W, strain FKS1, active compounds read low 0.997 | S. cerevisiae deletion strains, locus YLR357W, strain rsc2, active compounds read low 1.1 | S. cerevisiae deletion strains, locus YLR370C, strain arc18, active compounds read low 1.06 | S. cerevisiae deletion strains, locus YLR371W, strain rom2, active compounds read low 0.989 | S. cerevisiae deletion strains, locus YLR384C, strain iki3, active compounds read low 1.02 | S. cerevisiae deletion strains, locus YLR418C, strain cdc73, active compounds read low 0.984 | S. cerevisiae deletion strains, locus YML016C, strain PPZ1, active compounds read low 1.02 | S. cerevisiae deletion strains, locus YML032C, strain rad52, active compounds read low 0.979 | S. cerevisiae deletion strains, locus YML120C, strain ndi1, active compounds read low 0.997 | S. cerevisiae deletion strains, locus YML124C, strain tub3, active compounds read low 0.985 | S. cerevisiae deletion strains, locus YMR058W, strain fet3, active compounds read low 0.987 | S. cerevisiae deletion strains, locus YMR078C, strain ctf18, active compounds read low 0.975 | S. cerevisiae deletion strains, locus YMR125W, strain sto1, active compounds read low 1.05 | S. cerevisiae deletion strains, locus YMR129W, active compounds read low 1.01 | S. cerevisiae deletion strains, locus YMR205C, strain PFK2, active compounds read low 0.947 | S. cerevisiae deletion strains, locus YMR223W, strain ubp8, active compounds read low 0.982 | S. cerevisiae deletion strains, locus YMR231W, strain pep5, active compounds read low 1 | S. cerevisiae deletion strains, locus YMR263W, strain SAP30, active compounds read low 1.01 | S. cerevisiae deletion strains, locus YMR307W, strain GAS1, active compounds read low 0.908 | S. cerevisiae deletion strains, locus YNL067W, strain RPL9B, active compounds read low 1.01 | S. cerevisiae deletion strains, locus YNL128W, strain TEP1, active compounds read low 1.02 | S. cerevisiae deletion strains, locus YNL153C, strain GIM3, active compounds read low 1.02 | S. cerevisiae deletion strains, locus YNL209W, strain ssb2, active compounds read low 1.01 | S. cerevisiae deletion strains, locus YNL233W, strain BNI4, active compounds read low 0.998 | S. cerevisiae deletion strains, locus YNL248C, strain rpa49, active compounds read low 0.967 | S. cerevisiae deletion strains, locus YNL250W, strain rad50, active compounds read low 0.987 | S. cerevisiae deletion strains, locus YNL271C, strain bni1, active compounds read low 0.989 | S. cerevisiae deletion strains, locus YNL298W, strain CLA4, active compounds read low 0.981 | S. cerevisiae deletion strains, locus YNL307C, strain MCK1, active compounds read low 0.979 | S. cerevisiae deletion strains, locus YNL322C, strain KRE1 (second series), active compounds read low 1.01 | S. cerevisiae deletion strains, locus YNL322C, strain KRE1, active compounds read low 1.02 | S. cerevisiae deletion strains, locus YNR049C, strain mso1, active compounds read low 1 | S. cerevisiae deletion strains, locus YNR052C, strain pop2, active compounds read low 0.984 | S. cerevisiae deletion strains, locus YOL006C, strain TOP1, active compounds read low 1.01 | S. cerevisiae deletion strains, locus YOL012C, strain htz1 1.06 | S. cerevisiae deletion strains, locus YOL147C, strain pex11, active compounds read low 0.985 | S. cerevisiae deletion strains, locus YOR001W, strain rrp6, active compounds read low 0.99 | S. cerevisiae deletion strains, locus YOR061W, strain CKA2, active compounds read low 1.01 | S. cerevisiae deletion strains, locus YOR069W, strain VPS5, active compounds read low 1.01 | S. cerevisiae deletion strains, locus YOR070C, strain gyp1, active compounds read low 0.978 | S. cerevisiae deletion strains, locus YOR080W, strain dia2, active compounds read low 1.03 | S. cerevisiae deletion strains, locus YOR083W, strain WHI5, active compounds read low 0.951 | S. cerevisiae deletion strains, locus YOR106W, strain vam3, active compounds read low 0.968 | S. cerevisiae deletion strains, locus YOR136W, strain idh2, active compounds read low 0.985 | S. cerevisiae deletion strains, locus YOR144C, strain elg1, active compounds read low 0.992 | S. cerevisiae deletion strains, locus YOR184W, strain ser1, active compounds read low 0.958 | S. cerevisiae deletion strains, locus YOR265W, strain rbl2, active compounds read low 1.01 | S. cerevisiae deletion strains, locus YOR270C, strain vph1, active compounds read low 0.791 | S. cerevisiae deletion strains, locus YOR290C, strain snf2, active compounds read low 0.994 | S. cerevisiae deletion strains, locus YOR316C, strain cot1, active compounds read low 0.992 | S. cerevisiae deletion strains, locus YPL051W, strain arl3, active compounds read low 0.96 | S. cerevisiae deletion strains, locus YPL055C, strain LGE1, active compounds read low 1.01 | S. cerevisiae deletion strains, locus YPL078C, strain atp4, active compounds read low 0.988 | S. cerevisiae deletion strains, locus YPL106C, strain sse1, active compounds read low 1.08 | S. cerevisiae deletion strains, locus YPL240C, strain hsp82, active compounds read low 1.03 | S. cerevisiae deletion strains, locus YPL241C, strain CIN2, active compounds read low 1.01 | S. cerevisiae deletion strains, locus YPR119W, strain clb2, active compounds read low 0.981 | S. cerevisiae deletion strains, locus YPR141C, strain kar3, active compounds read low 0.988 | S. cerevisiae deletion strains, locus YPR163C, strain tif3, active compounds read low 0.98 | S. cerevisiae deletion strains, locus YPR167C, strain met16, active compounds read low 0.983 | S. cerevisiae deletion strains, strain wtn01, active compounds read low 0.989 | S. cerevisiae strains, strain wild type, active compounds read low 1.01
